The results in this text go back to PubChem BioAssay (NCATS).

Structures are written as SMILES. Values without a mark were called inactive. Records with an inconclusive call do not appear. Activity calls are given as the source filed them. Unless noted, calls follow the shape of the dose curve; as a rule, active = well fitted curve in the direction sought with a large enough effect; inconclusive = small, poorly fitted or top-dose-only effect, or another doubt; inactive = no such curve, though single readings can be large; an effect the other way counts as inactive or inconclusive. Bounds are passed on as bounds.

Experiment [1] can be described thus: AP1 Signaling Pathway (AID 357; active = well fitted curve in either direction with a large enough effect, not every such curve was filed as active;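 also: ME-180 reporter cells stimulated with EGF at its EC50 level; % is scaled to controls: 0 for no effect and ±100 for the full control effect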). Particulars: ME-180 AP-1-bla reporter, EGF-induced, beta-lactamase ratio, 5 h; at 7.69 µM (top of the series) unless noted. An outline of the steps:
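Modulation of EGF-driven AP-1 transcription was assessed with a beta-lactamase reporter in ME-180 cells. Compound and EC50 EGF were co-incubated 5 hours at 37 °C before 2.5-hour CCF4 loading at room temperature and dual-emission reading.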

The target of experiment [2] is Cytochrome P450 1A2 (Homo sapiens) (UniProt P05177). Put plainly: p450-cyp1a2 (AID 410; calls by dose curve; also: potency is read from the fitted curve at half-maximal effect). The essentials: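 O-Demethylation of luciferin 6' methyl ether by human CYP1A2 is monitored as luciferase luminescence. Substrate sits at Km (100uM); enzyme is 20nM. Values are scaled to 57 uM furafylline as maximal inhibition.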
Sequence of Cytochrome P450 1A2 (Homo sapiens) (P05177 whole entry, looked up): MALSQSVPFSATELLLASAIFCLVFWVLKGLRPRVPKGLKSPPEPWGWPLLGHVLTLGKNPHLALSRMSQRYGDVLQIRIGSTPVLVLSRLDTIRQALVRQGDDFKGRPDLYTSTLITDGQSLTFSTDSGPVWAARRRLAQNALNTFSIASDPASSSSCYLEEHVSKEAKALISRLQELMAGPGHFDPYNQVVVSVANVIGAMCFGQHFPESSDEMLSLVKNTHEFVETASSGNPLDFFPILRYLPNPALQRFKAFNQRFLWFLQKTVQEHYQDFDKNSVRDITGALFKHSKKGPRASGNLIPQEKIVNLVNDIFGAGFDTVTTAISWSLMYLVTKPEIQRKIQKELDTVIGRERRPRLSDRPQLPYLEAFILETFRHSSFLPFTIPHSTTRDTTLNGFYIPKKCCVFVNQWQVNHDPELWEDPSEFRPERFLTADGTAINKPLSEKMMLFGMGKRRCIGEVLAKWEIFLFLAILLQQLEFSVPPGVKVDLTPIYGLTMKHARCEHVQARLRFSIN
A short description of experiment [3]: NFAT Signaling Pathway (AID 444; active = well fitted curve in either direction with a large enough effect, not every such curve was filed as active;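 also: carbachol stimulus at about its EC50 of 1 µM final; % is scaled to controls: 0 for no effect and ±100 for the full control effect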). Particulars: Jurkat NFAT-bla M1, carbachol, beta-lactamase ratio, 5 h; at 7.69 µM (top of the series) unless noted. An outline of the steps: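 Read-out: CCF4 FRET ratio (460 nm/530 nm) after 1 h RT dye loading, used for %activity and AC50 from titration series. Cells: Jurkat NFAT-β-lactamase/M1 line, treated with compound plus 1 uM carbachol for 5 h, 37 °C.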

For experiment [4], the target named is Glucocorticoid receptor (Homo sapiens) (UniProt P04150). The experiment is described as follows: GR-GFP Redistribution (AID 450;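 active = compounds whose dose series gives a full or clear partial fitted curve of increased nuclear translocation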; also: potency is read from the fitted curve at half-maximal effect). Particulars: U2OS GR-GFP nuclear translocation, laser cytometry, 2 h.
Sequence of Glucocorticoid receptor (Homo sapiens) (P04150 whole entry, looked up): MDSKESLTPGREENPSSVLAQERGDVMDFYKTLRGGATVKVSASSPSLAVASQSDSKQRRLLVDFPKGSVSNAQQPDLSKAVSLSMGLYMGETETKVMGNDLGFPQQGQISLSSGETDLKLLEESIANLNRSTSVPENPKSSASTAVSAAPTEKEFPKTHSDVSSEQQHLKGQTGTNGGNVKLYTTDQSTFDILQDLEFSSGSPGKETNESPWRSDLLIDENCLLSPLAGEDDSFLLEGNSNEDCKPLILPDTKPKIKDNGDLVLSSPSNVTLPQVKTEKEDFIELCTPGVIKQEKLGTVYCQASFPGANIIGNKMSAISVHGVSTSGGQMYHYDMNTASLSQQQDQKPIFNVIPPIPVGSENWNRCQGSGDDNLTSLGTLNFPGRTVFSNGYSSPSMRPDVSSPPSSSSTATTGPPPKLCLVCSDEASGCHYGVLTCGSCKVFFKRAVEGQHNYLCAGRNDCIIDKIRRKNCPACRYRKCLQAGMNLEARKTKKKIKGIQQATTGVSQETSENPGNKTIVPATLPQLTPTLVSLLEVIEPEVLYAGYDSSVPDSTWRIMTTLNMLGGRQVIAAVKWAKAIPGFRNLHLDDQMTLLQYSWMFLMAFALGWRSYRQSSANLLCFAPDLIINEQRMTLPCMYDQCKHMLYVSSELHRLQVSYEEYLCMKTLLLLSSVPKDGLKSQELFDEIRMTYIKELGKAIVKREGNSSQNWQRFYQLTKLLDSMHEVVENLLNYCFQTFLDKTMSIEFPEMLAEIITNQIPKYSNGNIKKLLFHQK
Experiment [5] has the same target. The experiment is described as follows: GR-EFC Redistribution (AID 451; calls by dose curve; also: potency is read from the fitted curve at half-maximal effect). Particulars: CHO-K1 GR-EFC translocation, beta-gal luminescence, 2 h. The essentials:
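Translocation of GR-ED fusion to nuclear EA restores b-gal, read by luminescence after 1 h room-temperature detection. Engineered CHO-K1 biosensor cells, 1,000/well, exposed 2 h at 37 C to titrations up to 46 uM final.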

Experiment [6] addresses 3',5'-cyclic-AMP phosphodiesterase 4B (Homo sapiens) (UniProt Q07343). The experiment is described as follows: qHTS Assay for Inhibitors of PDE-IV (AID 607; active = well fitted activation curve with a large enough effect in the main read-out, with a control signal flat, not every such curve was filed as active; also: % of control where 0% means no effect). The essentials:
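The readout is membrane depolarisation from a cAMP-sensing CNG channel, detected with a potential dye at ex 535/em 590. Cells were HEK293-derived (endogenous PDE-IV) at 1000 cells/well, titrated up to 22.9 uM final.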
(In general: In qHTS, concentration-response curves come from the screen itself.)

Experiment [7] has as its target Cytochrome P450 3A4 (Homo sapiens) (UniProt P08684). The experiment is described as follows: qHTS Assay for Activators of Cytochrome P450 3A4 (AID 885). Also: nearly all actives have a fitted effect of over 65% in size. An outline of the steps:
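Activators are scored by enhanced luminescence from CYP3A4 conversion of luciferin-PPXE (25uM, equal to KM) to luciferin, after 60 min at RT with an NADPH-regenerating system.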

Experiment [8] in a line: qHTS Assay for Identification of Small Molecule Agonists for Hypoxia Response Element Signaling Pathway (AID 914; active = well fitted activation curve with a large enough effect in the signal ratio, with a control signal flat, not every such curve was filed as active; the % refers to the signal ratio; also: potency is read from the fitted curve at half-maximal effect). Particulars: ME-180 (cervical carcinoma) HRE-bla reporter, beta-lactamase ratio, CoCl2, 17 h; activation: stronger effect = higher value. An outline of the steps: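 AC50 values come from titration-series %Activity, taken as the 460/530nm ratio of CCF4 fluorescence (excitation 405nm). CellSensor HRE-bla ME-180 cells were treated 17 hours at 37 C with compound plus an EC50 level of CoCl2.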

The target in experiment [9] is Dual specificity protein kinase CLK4 (Homo sapiens) (UniProt Q9HAZ1). The experiment is described as follows: qHTS Assay for Inhibitors of CDC-like Kinase 4 (ADP-Glo Assay) (AID 1771). Also: % is scaled to controls: 0 for no effect and ±100 for the full control effect; nearly all actives have a fitted effect of over 70% in size. The essentials:
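Compounds are pin-transferred onto substrate mix (100 uM RS peptide, 1 uM ATP), then 25 nM Clk4 is added. After 1 hr at room temperature, ADP-Glo reagent runs 45 min, detection reagent 30 min, then luminescence is read.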

Experiment [10] shares this target. The experiment is described as follows: qHTS Assay for Inhibitors of CDC-like Kinase 4 (ADP-FP Assay) (AID 1795).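 Also: recombinant human CLK4 phosphorylating RS repeat peptide at 1 µM ATP; % is scaled to controls: 0 for no effect and ±100 for the full control effect; nearly all actives have a fitted effect of over 60% in size.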 An outline of the steps:
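Kinase activity was followed as ADP output, converted from fluorescence polarization with a calibration curve. Reactions ran one hour at low ATP (1 uM) with RS peptide substrate.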

Experiment [11] has as its target Rap guanine nucleotide exchange factor 3 (Homo sapiens) (UniProt O95398). Put plainly: Confirmatory qHTS for antagonist of cAMP-regulated guanine nucleotide exchange factor 3 (EPAC1) (AID 1645880). Also: nearly all actives have a fitted effect of over 55% in size. Also: potency is read from the fitted curve at half-maximal effect.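 As to activity, negative = inhibition: plate controls were DMSO only for no effect and full effect of the ATA control for full effect.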 Particulars: EPAC1 Rap1B-BODIPY-GDP exchange, fluorescence; activity, negative = inhibition: at 115 µM (top of the series). An outline of the steps: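 Released BODIPY-GDP fluoresces less than Rap1-bound BODIPY-GDP; the signal is followed at 480/540 nm at 5-min intervals over 30 min, after 5 min at room temperature. Reactions contain 100 nM EPAC1, 250 nM RAP1B-BODIPY-GDP and 50 uM GDP; results are normalized to ATA and DMSO.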

The target is the same in experiment [12]. The experiment is described as follows: Confirmatory qHTS for agonist of cAMP-regulated guanine nucleotide exchange factor 3 (EPAC1) (AID 1645881).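 Also: EPAC1 catalysed release of BODIPY-GDP from Rap1B seen as fluorescence loss; 100% = effect of cAMP agonist control; nearly all actives have a fitted effect of over 75% in size.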
The target of experiment [13] is Rap guanine nucleotide exchange factor 4 (Homo sapiens) (UniProt Q8WZA2). Put plainly: Confirmatory qHTS for agonist of cAMP-regulated guanine nucleotide exchange factor 4 (EPAC2) (AID 1645884).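 Also: nucleotide exchange releases bodipy-GDP from Rap1 and this lowers its fluorescence; % is scaled to controls: 0 for no effect and ±100 for the full control effect; nearly all actives have a fitted effect of over 65% in size.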
Sequence of Rap guanine nucleotide exchange factor 4 (Homo sapiens) (Q8WZA2 whole entry, looked up): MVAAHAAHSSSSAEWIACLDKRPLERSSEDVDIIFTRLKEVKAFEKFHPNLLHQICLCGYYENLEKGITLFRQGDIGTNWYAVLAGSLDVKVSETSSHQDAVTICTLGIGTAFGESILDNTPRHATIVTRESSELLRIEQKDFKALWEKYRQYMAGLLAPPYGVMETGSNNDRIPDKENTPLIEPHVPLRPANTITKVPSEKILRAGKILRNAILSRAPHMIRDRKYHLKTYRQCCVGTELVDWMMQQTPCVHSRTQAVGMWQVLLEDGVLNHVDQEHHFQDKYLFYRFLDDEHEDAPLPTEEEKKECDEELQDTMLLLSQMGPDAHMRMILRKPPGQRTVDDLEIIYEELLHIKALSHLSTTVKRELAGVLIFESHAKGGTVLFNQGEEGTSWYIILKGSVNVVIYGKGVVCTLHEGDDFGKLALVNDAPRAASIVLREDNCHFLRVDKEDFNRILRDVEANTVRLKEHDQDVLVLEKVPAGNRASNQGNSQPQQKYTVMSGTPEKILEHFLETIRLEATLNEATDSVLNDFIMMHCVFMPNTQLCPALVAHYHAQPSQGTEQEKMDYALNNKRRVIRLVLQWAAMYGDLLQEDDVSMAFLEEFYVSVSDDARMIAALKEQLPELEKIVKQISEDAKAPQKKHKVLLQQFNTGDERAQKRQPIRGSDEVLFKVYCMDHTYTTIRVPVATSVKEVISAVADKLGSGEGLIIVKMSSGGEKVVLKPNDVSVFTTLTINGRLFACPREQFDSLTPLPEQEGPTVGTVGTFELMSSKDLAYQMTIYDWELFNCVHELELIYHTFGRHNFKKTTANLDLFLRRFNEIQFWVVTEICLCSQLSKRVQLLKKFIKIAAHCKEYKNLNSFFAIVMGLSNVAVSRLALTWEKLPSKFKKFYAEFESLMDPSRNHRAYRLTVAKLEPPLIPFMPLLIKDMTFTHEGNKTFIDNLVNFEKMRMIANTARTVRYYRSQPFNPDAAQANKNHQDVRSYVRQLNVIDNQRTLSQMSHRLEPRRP
The target is the same in experiment [14]. The experiment is described as follows: Confirmatory qHTS for antagonist of cAMP-regulated guanine nucleotide exchange factor 4 (EPAC2) (AID 1645885). Also: nearly all actives have a fitted effect of over 25% in size. Also: potency is read from the fitted curve at half-maximal effect. As to activity change, negative = inhibition: % is scaled to controls: 0 for no effect and ±100 for the full control effect.
The target of experiment [15] is Lysosomal acid glucosylceramidase (Homo sapiens) (UniProt P04062). The experiment is described as follows: Glucocerebrosidase-p2 (AID 348; in the data active = potency below about 10 µM; also: potency is read from the fitted curve at half-maximal effect). Particulars: purified GBA, blue fluorogenic substrate, 40 min. An outline of the steps:
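Normal human glucocerebrosidase (0.2 nM) with blue fluorogenic substrate (80 uM final) in citrate/phosphate pH 5.9 with 10mM sodium taurocholate, 0.01% tween-20; 40 min RT, NaOH/glycine stop; fluorescence Ex 365/Em 440; AC50 from a titration from 0.6 nM upwards.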

Experiment [16] concerns the target Dual specificity protein kinase CLK4 (Homo sapiens) (UniProt Q9HAZ1). Put plainly: qHTS Assay for Inhibitors of CDC-like Kinase 4 (Kinase-Glo Assay) (AID 1770). Also: % is scaled to controls: 0 for no effect and ±100 for the full control effect; nearly all actives have a fitted effect of over 65% in size. The essentials:
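Clk4 25 nM, RS peptide 100 uM, ATP 1 uM, pH 7.5 Tris, 10 mM MgCl2, 2.5 mM DTT; 4.5 h RT; ATP depletion read by Kinase-Glo luminescence.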

The target in experiment [17] is Ubiquitin carboxyl-terminal hydrolase 1 (Homo sapiens) (UniProt O94782). Put plainly: Inhibitors of USP1/UAF1: Pilot qHTS (AID 504865).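 Also: rhodamine fluorescence freed from ubiquitin-rhodamine substrate followed over time; top concentration of the series differs between compounds; % is scaled to controls: 0 for no effect and ±100 for the full control effect; nearly all actives have a fitted effect of over 35% in size.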 An outline of the steps: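 Enzyme-free wells gave the negative control, while test wells held 1nM USP1/UAF1 preincubated with compound for 15 min at room temperature. Ub-Rho at 150nM final started the reaction, and fluorescence at 480/540 nm was recorded kinetically.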

Experiment [18] deals with DNA dC->dU-editing enzyme APOBEC-3G (Homo sapiens) (UniProt Q9HC16). Put plainly: qHTS for inhibitors of Vif-A3G interactions: Validation (AID 588379). Also: 0% is about no effect. The essentials:
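Yellow fluorescence (Ex 488, Em 500-530) of Vif-coexpressing HeLa A3G-eYFP cells, scanned by Acumen cytometer, reports blocked A3G degradation. Cells plated at 700/well overnight at 37 deg C before compound addition, then a further overnight compound incubation at 37 deg C.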

Experiment [19] is described as follows: Stat Signaling Pathway (AID 446; active = well fitted curve in either direction with a large enough effect, not every such curve was filed as active;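 also: ME-180 cervical cancer cells given 40 pM IL-6 alongside compound; SIE-controlled beta-lactamase reporter measured as 460/530 nm FRET emission ratio; % is scaled to controls: 0 for no effect and ±100 for the full control effect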). An outline of the steps:
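Emission at 460 and 530 nm (excitation 405 nm) reports SIE-controlled beta-lactamase in ME-180 cells. Cells received compound with 40 pM IL-6 for 5 hrs at 37 C; data scaled between 300 pM IL-6 and 125 nM JAK-inhibitor controls.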

The target of experiment [20] is Cytochrome P450 2C19 (Homo sapiens) (UniProt P33261). Put plainly: qHTS Assay for Inhibitors and Substrates of Cytochrome P450 2C19 (AID 899). Also: potency is read from the fitted curve at half-maximal effect; nearly all actives have a fitted effect of over 60% in size. The essentials:
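Reactions contain 5nM enzyme, 10uM Luciferin-H EGE (KM) and 50mM KPO4; compound preincubates 10 min at 37C, NADPH regeneration starts turnover for 60 min. Luminescence after detection reagent gives activity.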

Experiment [21] deals with Rap guanine nucleotide exchange factor 3 (Homo sapiens) (UniProt O95398). Put plainly: Counterscreen qHTS for agonist of cAMP-regulated guanine nucleotide exchange factor 3 (EPAC1) (AID 1645889). Also: % of control where 0% means no effect; nearly all actives have a fitted effect of over 40% in size. An outline of the steps:
(§1)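 Rap1B-BODIPY-GDP 250 nM + GDP 50 uM; cpds 7-pt, final 9.74 nM–152 uM (activator mode) or from 7.32 nM upwards (inhibitor mode); RT; FI 480/540 nm at 5 and 30 min, then ± cAMP, reread.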
A general note: Counterscreens check selectivity or assay interference.

For experiment [22] the target is unchanged. The experiment is described as follows: Counterscreen qHTS for antagonist of cAMP-regulated guanine nucleotide exchange factor 3 (EPAC1) (AID 1645888). Also: % of control where 0% means no effect. The essentials:
as §1

Sequence of Rap guanine nucleotide exchange factor 3 (Homo sapiens) (O95398 whole entry, looked up): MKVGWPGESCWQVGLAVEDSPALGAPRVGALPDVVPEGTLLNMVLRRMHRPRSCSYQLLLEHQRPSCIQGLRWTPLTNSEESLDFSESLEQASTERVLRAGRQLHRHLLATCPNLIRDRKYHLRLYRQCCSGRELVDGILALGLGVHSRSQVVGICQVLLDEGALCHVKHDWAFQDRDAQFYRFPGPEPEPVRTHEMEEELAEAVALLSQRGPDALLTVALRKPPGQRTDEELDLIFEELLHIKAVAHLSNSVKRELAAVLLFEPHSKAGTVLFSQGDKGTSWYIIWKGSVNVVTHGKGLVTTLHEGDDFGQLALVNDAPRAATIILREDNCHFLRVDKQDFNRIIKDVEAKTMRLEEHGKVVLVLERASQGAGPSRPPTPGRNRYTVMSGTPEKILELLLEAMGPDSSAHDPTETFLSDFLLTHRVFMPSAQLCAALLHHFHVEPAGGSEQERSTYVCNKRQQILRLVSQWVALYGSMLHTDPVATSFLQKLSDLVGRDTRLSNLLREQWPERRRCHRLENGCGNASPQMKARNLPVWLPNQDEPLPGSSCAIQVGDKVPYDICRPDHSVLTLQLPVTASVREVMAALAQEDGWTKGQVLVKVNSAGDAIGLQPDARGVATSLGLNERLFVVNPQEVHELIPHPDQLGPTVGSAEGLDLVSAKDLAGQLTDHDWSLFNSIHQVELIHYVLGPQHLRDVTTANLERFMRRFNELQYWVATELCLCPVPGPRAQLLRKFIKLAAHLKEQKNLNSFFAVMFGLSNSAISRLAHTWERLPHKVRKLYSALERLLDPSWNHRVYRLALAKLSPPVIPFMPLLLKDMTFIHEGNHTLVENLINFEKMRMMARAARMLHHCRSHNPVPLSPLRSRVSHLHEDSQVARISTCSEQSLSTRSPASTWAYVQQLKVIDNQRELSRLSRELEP
Sequence of 3',5'-cyclic-AMP phosphodiesterase 4B (Homo sapiens) (Q07343 whole entry, looked up): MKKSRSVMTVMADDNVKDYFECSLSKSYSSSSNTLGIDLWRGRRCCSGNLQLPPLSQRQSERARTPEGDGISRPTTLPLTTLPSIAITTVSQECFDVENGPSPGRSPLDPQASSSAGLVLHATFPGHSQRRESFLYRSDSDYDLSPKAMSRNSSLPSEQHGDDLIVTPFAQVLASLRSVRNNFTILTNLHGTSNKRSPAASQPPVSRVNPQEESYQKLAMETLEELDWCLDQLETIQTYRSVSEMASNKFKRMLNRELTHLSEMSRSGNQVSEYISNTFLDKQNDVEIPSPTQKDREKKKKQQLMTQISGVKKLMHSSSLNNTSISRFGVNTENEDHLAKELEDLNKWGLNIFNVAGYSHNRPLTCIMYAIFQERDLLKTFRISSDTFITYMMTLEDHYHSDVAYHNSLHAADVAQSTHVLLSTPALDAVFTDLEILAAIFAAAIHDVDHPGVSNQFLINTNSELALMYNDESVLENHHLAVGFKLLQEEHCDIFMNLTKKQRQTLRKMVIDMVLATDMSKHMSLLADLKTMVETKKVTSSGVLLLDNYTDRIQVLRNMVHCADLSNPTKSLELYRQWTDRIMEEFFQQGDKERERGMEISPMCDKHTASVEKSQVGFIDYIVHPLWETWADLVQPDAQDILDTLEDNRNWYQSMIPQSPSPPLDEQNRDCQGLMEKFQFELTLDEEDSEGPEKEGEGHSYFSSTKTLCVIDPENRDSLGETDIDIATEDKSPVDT
Sequence of Cytochrome P450 3A4 (Homo sapiens) (P08684 whole entry, looked up): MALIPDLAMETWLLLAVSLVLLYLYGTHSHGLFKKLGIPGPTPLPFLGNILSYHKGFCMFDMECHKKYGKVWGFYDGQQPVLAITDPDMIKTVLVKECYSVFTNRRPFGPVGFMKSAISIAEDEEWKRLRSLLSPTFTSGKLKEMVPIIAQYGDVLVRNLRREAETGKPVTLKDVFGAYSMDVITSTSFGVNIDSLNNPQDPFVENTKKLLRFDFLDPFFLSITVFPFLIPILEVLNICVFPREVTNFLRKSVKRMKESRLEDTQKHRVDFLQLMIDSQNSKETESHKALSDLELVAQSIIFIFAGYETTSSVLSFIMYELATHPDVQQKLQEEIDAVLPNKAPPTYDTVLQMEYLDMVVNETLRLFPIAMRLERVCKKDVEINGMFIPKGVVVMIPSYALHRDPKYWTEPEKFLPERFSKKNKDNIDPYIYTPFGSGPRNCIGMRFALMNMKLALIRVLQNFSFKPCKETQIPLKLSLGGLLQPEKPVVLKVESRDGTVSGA
Sequence of Dual specificity protein kinase CLK4 (Homo sapiens) (Q9HAZ1 whole entry, looked up): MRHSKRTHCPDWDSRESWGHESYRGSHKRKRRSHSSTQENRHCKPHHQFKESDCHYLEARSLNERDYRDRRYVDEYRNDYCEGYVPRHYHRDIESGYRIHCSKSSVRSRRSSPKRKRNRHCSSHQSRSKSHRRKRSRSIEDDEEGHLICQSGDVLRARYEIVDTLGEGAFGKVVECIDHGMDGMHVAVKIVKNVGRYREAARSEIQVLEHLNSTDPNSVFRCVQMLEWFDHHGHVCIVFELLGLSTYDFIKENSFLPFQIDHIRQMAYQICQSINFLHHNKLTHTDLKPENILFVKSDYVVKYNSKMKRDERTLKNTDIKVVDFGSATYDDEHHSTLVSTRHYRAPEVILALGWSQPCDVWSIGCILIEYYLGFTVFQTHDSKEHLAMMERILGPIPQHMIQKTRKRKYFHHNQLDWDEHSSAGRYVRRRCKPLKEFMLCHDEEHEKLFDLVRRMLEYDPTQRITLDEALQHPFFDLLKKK

In the case of `CN1CCN(c2ncc3nc(-c4cn(C)c5ccccc45)c(=O)n(CCC#N)c3n2)CC1`, the activity change, negative = inhibition is -1.18% in experiment [1] and 23.5% in experiment [3]. The Potency in experiment [2] was 15.8 µM (active); in [4] it was greater than 9.22 µM; in experiment [5], greater than 46 µM; in experiment [8], 3.16 µM (active). For the same compound, the Potency result in experiment [6], in experiment [9], in [10], in experiment [11], in experiment [12] and in experiment [13] was “inactive” each time. The Potency result in experiment [14] is “inactive”. For the same compound, in experiment [7], the compound was called inactive.

Regarding `CN1CCN(c2ncc3nc(-c4cccs4)c(=O)n(CCc4ccccc4)c3n2)CC1`, the Potency in [15] is greater than 11.4 µM; in [2], 2.51 µM (active); in [4] it was greater than 9.22 µM; in experiment [5] it was greater than 46 µM; in experiment [8], 3.16 µM (active). Besides, the Potency result in experiment [6], in [16], in experiment [9], in experiment [10], in experiment [17] and in [11] was “inactive” each time. Also, the Potency entry in experiment [12], in [13] and in experiment [14] was “inactive” in each case. Besides, the outcome in [7] was inactive.

For the compound `C=C1CCC(O)C/C1=C\C=C1/CCCC2(C)C1CCC2C(C)/C=C/C(C)C(C)C` (stereo not given), in experiment [18], the compound was classed as inactive. In addition, the Potency entry in [11], in experiment [12], in [13] and in [14] was “inactive” each time.

In the case of `COc1cccc(Cn2c(=O)c(CCc3ccccc3)nc3cnc(N4CCN(C)CC4)nc32)c1`, the Potency was greater than 11.4 µM in experiment [15]; 15.8 µM (active) in [2]; greater than 9.22 µM in experiment [4]; greater than 46 µM in experiment [5]; 7.94 µM (active) in experiment [20]. For the same compound, the activity change, negative = inhibition is -3.73% in [1] and 8.33% in experiment [3]. For the same compound, the compound was classed as inactive in experiment [19] and in experiment [7]. The Potency entry in experiment [6], in experiment [16], in [9], in [10], in experiment [17] and in experiment [11] was “inactive” in each case. Also, the Potency entry in [12], in experiment [13] and in [14] was “inactive” each time.

Take `Cc1csc(N=Nc2ccc(N(C)C)cc2)[n+]1[O-]`: the Potency in experiment [11] was 67.5 µM (active); in [14] it was 37.9 µM (active). The Potency result in experiment [12], in experiment [13] and in experiment [21] was “inactive” in each case.

In the case of `Cc1cc(Nc2ccccc2)c2c([N+](=O)[O-])ccc(C)c2n1`, the Potency entry in [11], in experiment [12], in experiment [13] and in experiment [22] was “inactive” in each case.

For `CN(Cc1ccnc2ccccc12)C(=O)C1CCC(=O)N(Cc2ccccc2F)C1` (stereo not given), the Potency result in experiment [11], in experiment [12], in experiment [13] and in experiment [22] was “inactive” each time.
